Measurements reported in PubChem BioAssay (NCATS).
Results filed as inconclusive are left out. Entries that show only a call come without a potency. Values without a mark were called inactive. Calls of active or inactive are those of the source. The call rests on the fitted dose curve; in most records, active means well fitted cell-killing curve with a large enough effect; inconclusive means small, poorly fitted or top-dose-only effect, or effect the other way; inactive means flat fitted curve, though single readings scatter.

Test system: HeLa
Assay: Primary qHTS to identify gynecologic anti-cancer compounds using libraries of approved drugs and bioactive compounds (AID 1345084); further: nearly all actives have a fitted effect of over 55% in size
Conditions: Gynecologic cancer cell panel viability, ATPlite luminescence, 48 h; series mostly up to 57.5 µM
Summary of the method: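 Cytotoxicity screen measuring ATP content by luciferase luminescence. Each compound is applied at five concentrations for 48 h at 37 C with 5% CO2.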

SMILES | Potency | activity change, negative = cytotoxicity
CC(=O)OCC(=O)O[C@@H]1[C@H]2[C@@H](OC(=O)c3ccccc3)[C@@H](C)C[C@]2(O)[C@H](OC(C)=O)C2(C)[C@H]3CC(C)(C)C(=O)[C@@H]3CC1(OC(C)=O)[C@@H]2OC(C)=O (some centres undefined) | inactive | 
CC1(O)CCC2C(C(=O)O)=COC(OC3OC(CO)C(O)C(O)C3OC(=O)/C=C/c3ccc(O)cc3)C21 (centres undefined) | inactive | 
CC(=O)NC(CCC(=O)O)C(=O)NCCc1ccc(O)cc1 (centres undefined) | inactive | 
COC(=O)C1C(c2ccc(O)cc2)C(C(=O)OC)C1c1ccc(O)cc1 (centres undefined) | inactive | 
C=C(C)C(=O)O[C@H]1C[C@@](C)(OC(C)=O)[C@@]2(O)CC[C@@](C)(O)[C@H](OC(C)=O)[C@@]23OC(=O)C(COC)=C13 | inactive | 
CC1(C)CC(=O)N(CCCCN2CCN(c3ncccn3)CC2)C(=O)C1 | inactive | 
COc1ccc2c(c1)OC[C@]1(O)c3cc4c(cc3O[C@H]21)OCO4 | inactive | 
CC(CCC1(O)OC2CC3C4CCC5CC(O[C@@H]6O[C@H](CO)[C@@H](O)[C@H](O)[C@H]6O[C@@H]6OC[C@@H](O)[C@H](O)[C@H]6O)C(O)CC5(C)C4CCC3(C)C2C1C)CO[C@@H]1O[C@H](CO)[C@@H](O)[C@H](O)[C@H]1O (some centres undefined) |  | -1.03% [at 11.6 µM]
COc1cc(CCc2ccccc2)c(C(=O)O)c2c1CC(C(C)(C)O)O2 (centres undefined) | inactive | 
CCCC1=CC2=C(CO1)C(=O)C(C)(OC(=O)c1c(C)cc(OC)cc1O)C(O)C2 (centres undefined) | inactive | 
C[C@@H]1O[C@@H](O[C@@H]2[C@@H](O)[C@H](O[C@@H]3[C@@H](O)[C@@H](O)[C@H](O[C@H]4[C@H](OC(=O)[C@]56CCC(C)(C)C[C@H]5C5=CCC7[C@@]8(C)C[C@H](O)[C@H](O[C@@H]9O[C@@H](C)[C@H](O)[C@@H](O)[C@H]9O)[C@@](C)(CO)C8CC[C@@]7(C)[C@]5(C)C[C@H]6O)O[C@H](C)[C@H](O)[C@@H]4O)O[C@H]3C)OC[C@H]2O)[C@H](O)[C@H](O)[C@H]1O (some centres undefined) |  | 3.33% [at 6.55 µM]
CCS(=O)(=O)N1CCC([C@@H](C)n2c(C)c(C(=O)NCc3c(OC)cc(C)[nH]c3=O)c3ccccc32)CC1 | inactive | 
C/C=C1\[C@H](O[C@@H]2O[C@H](CO)[C@@H](O)[C@H](O)[C@H]2O)OC=C(C(=O)OC)[C@H]1CC(=O)OC | inactive | 
O=C(O[C@H]1[C@@H]2C[C@@H]3OC[C@@](O)([C@H]2[C@H](O[C@@H]2O[C@H](CO)[C@@H](O)[C@H](O)[C@H]2O)O3)[C@@H]1O)c1ccccc1 | inactive | 
CC1CCC2C(C)(C)C(O)CCC2(C)C12Cc1c(O)cc3c(c1O2)C(N)=NC3 (centres undefined) | inactive | 
C=CC(C)(C)O[C@@H]1O[C@H](CO[C@@H]2OC[C@](O)(CO)[C@H]2O)[C@@H](O)[C@H](O)[C@H]1O | inactive | 
CCCC(N[C@@H](C)C(=O)N1[C@H](C(=O)O)C[C@@H]2CCCC[C@@H]21)C(=O)OCC (some centres undefined) | inactive | 
O=C(O)c1ccc(CCCc2ccc(OCCc3ccc(F)cc3)cc2)o1 | inactive | 
Cc1[nH]cnc1C1CCN(c2nc3cccc4c3n2CCC4=O)CC1 | inactive | 
C[C@@H]1O[C@@H](O[C@@H]2[C@@H](O)[C@H](O[C@@H]3[C@@H](O)[C@@H](O)[C@H](O[C@H]4[C@H](OC(=O)[C@]56CCC(C)(C)C[C@H]5C5=CCC7[C@@]8(C)C[C@H](O)[C@H](O[C@@H]9O[C@H](C(=O)O)[C@@H](O)[C@H](O)[C@H]9O)[C@@](C)(CO)C8[C@H](O)C[C@@]7(C)[C@]5(C)CC6)OC[C@H](O)[C@@H]4O)O[C@H]3C)OC[C@H]2O)[C@H](O)[C@H](O)[C@H]1O (some centres undefined) |  | 9.33% [at 6.55 µM]
CC1(C)CC2C(O)C3=C(CC(C)(O)C2C1)C(=O)OC3O (centres undefined) | inactive | 
CC(C)=CC/C=C(/C)[C@H]1CC[C@]2(C)[C@@H]1[C@H](O)CC1[C@@]3(C)CC[C@H](O)C(C)(C)[C@@H]3[C@@H](O[C@@H]3O[C@H](CO)[C@@H](O)[C@H](O)[C@H]3O[C@@H]3O[C@@H](C)[C@H](O)[C@@H](O)[C@H]3O)C[C@]12C (some centres undefined) | inactive | 
O=C(/C=C/c1ccc(O)cc1)OCC1=C[C@@H](O)[C@@H]2C=CO[C@@H](O[C@@H]3O[C@H](CO)[C@@H](O)[C@H](O)[C@H]3O)[C@H]12 | inactive | 
O=C(O[C@H]1[C@@H]2C=CO[C@@H](O[C@@H]3O[C@H](CO)[C@@H](O)[C@H](O)[C@H]3O)[C@@H]2[C@@]2(CO)O[C@@H]12)c1ccc(O)c(O)c1 | inactive | 
